Results reported in PubChem BioAssay (NCI).
Compounds without any hit were thinned out: in the full panel of roughly 83,000, 20% have a hit.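 Testing used 96-well plates and a 48-hour single-concentration exposure. Example: -40 means 40% of the starting cells died.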 Values without a mark were called inactive. Activity calls are given as the source filed them.

The molecules below were run on OVCAR-8 ovarian (assay: NCI-60 one-dose screen, 48 h (100 = growth as untreated, 0 = no growth, -100 = all killed)). Details: 10 µM unless noted.
Method: Growth inhibition of the OVCAR-8 human tumor cell line is measured as a screen for anti-cancer activity. Cells are grown in 96 well plates and exposed to the test compound for 48 hours. Compounds are tested at a single concentration, which is 10^-5 M for most compounds. The reported endpoint is percent growth (GI% or GIPRCNT), where numbers from 0 - 100% represent growth inhibition, and numbers from -100% - 0 represent cell death. For example, a value of 40 represents 60% growth inhibition. A value of 0 means no net growth occurred over the course of the experiment. A value of -40 indicates 40% of cells at the beginning of the experiment died by the end of the experiment. A value of -100 means all cells are dead at the end of the experiment.
NCI-60 Human Tumor Cell Lines Screen was performed using the standard one-dose NCI protocol, which is described in more detail at https://dtp.cancer.gov/discovery_development/nci-60/default.htm.
Compounds with GIPRCNT values below 10 were considered active. Activity score was based on GIPRCNT using the following formula: […]
Score is 0 for GIPRCNT values of 100 or above, 50 for GIPRCNT values of 0, and 100 for GIPRCNT values of -100.

Compound	growth
O=C1CCC(=O)N1Cc1ccccc1	108%
CCN(CC)CCC(=O)c1cccc2ccccc12	104%
COC1=CC(c2ccc[nH]2)=N/C1=C\c1[nH]c(C)c(C(=O)CCCCC(=O)Oc2ccc3c(c2)CCC2C3CC[C@]3(C)[C@@H](O)CC[C@@H]23)c1C (stereo not given in full)	70.8%
Nc1cccc2c1CN(C1CCC(=O)NC1=O)C2=O (stereo not given)	81.1%
O=C(CCCn1c(=O)c2sc3ccccc3c2n2nnc(-c3ccccc3)c12)NCCc1cnc[nH]1	-28.5% (active)
O=C(CSc1nc(-c2ccc(Cl)cc2)cn1-c1ccc(Cl)cc1)c1ccc(Br)cc1	48%
O=C(CNc1ccc(Cl)cc1)Nc1ccc(-c2nc3ccccc3s2)cc1	66.4%
CNC(=O)c1cc(Oc2ccc3c(c2)sc2nc(-c4ccc(Cl)cc4)cn23)ccn1	73%
O=Nc1c(-c2c(O)[nH]c3ccc([N+](=O)[O-])cc23)[nH]c2ccc(O)cc12	7.71% (active)
CCNC(=O)CCCCC(=O)c1c(C)[nH]c(/C=C2\N=C(c3ccc[nH]3)C=C2OC)c1C	-38.3% (active)
CCN1C(=O)N(CC)C2C1NN=c1s/c(=C3\C(=O)N(C4CCCC4)c4ccccc43)c(=O)n12 (stereo not given)	23%
COc1cc(OC)cc(-c2n[nH]nc2-c2ccc3c(c2)OCO3)c1	28.6%
COc1cc(C2C=C(C)N=C3SC=C(C)N32)cc(OC)c1OC (stereo not given)	9.1% (active)
O=C1N=C(c2c(-c3[nH]c(=O)c4ccc(Br)cc4c3O)c(O)c3ccccc3c2O)C(=O)c2cc(Br)ccc21	-23.5% (active)
COc1cccc2cc(-c3cc4ccccc4[nH]3)c(=NC(=O)c3ccc(Cl)cc3)oc12	53.8%
COc1ccc(/C=C\c2cc(OC)c(OC)c(OC)c2)c(NS(=O)(=O)c2ccc(C(C)(C)C)cc2)c1O	21.9%
O=C(/C=C/CN1CCOCC1)Nc1cc2c(Nc3ccc(F)c(Cl)c3F)ncnc2cc1OCCOC(F)F	49.6%
O=[N+]([O-])c1c(S(=O)(=O)O)cc2cc(S(=O)(=O)O)ccc2c1[N+](=O)[O-]	114%
O=C(CN1CCN(c2cc3c(cc2F)c(=O)c(C(=O)O)cn3C2CC2)CC1)Nc1ccc(C(=O)/C=C/c2ccc(Cl)cc2)cc1	98%
Nc1ccccc1C#C/C=C\C#Cc1cccc(O)c1	84.9%

Compound	growth
Cc1cc(N/C=c2\sc3ncnn3c2=O)no1	101%
NC(=O)NC(=O)/C=C/C(=O)OCCCl	90.7%
Cc1ccc2c(c1)C(=O)C(c1c(-c3[nH]c(=O)c4ccc(C)cc4c3O)c(O)c3ccccc3c1O)=NC2=O	14.4%
CCC#CC[C@H]1C/C=C2/C(=O)C=C[C@@H]2C/C=C\CCCC(=O)O1	13.6%
CCNCc1ccncc1	103%
CC(C)C[C@H](NC(=O)Cn1ccc(NCc2ccccc2)cc1=O)B(O)O	51.3%
Cc1nc2sccn2c1-c1csc(Nc2ccccc2Cl)n1	53%
COc1cc(CCn2nnc3c(NCCCCO)ncnc32)cc(OC)c1	101%
COC1=CC(c2ccc[nH]2)=N/C1=C\c1[nH]c(C)c(C(=O)CCCCC(=O)NCc2ccccc2)c1C	31.5%
C=C1C(=O)O[C@H]2[C@H]1CC/C(COC(=O)NCc1cc(OC)cc(OC)c1)=C\CC[C@@]1(C)O[C@@H]21	-9.79% (active)
CCCCCCCCCCCCNC(=S)N/N=C/c1ccc(Cl)c(Cl)c1	100%
COc1cc(-c2csc(NC(=O)c3cc(C(F)(F)F)cc(C(F)(F)F)c3)n2)cc(OC)c1OC	25.5%
COc1ccc(NC(=O)/N=c2\oc3c(OC)cccc3cc2-c2cc3ccccc3[nH]2)cc1	49.1%
Cc1oc2ncnc(Nc3ccccc3)c2c1C(=O)NCCO	113%
COc1ccc(/C=C(\C#N)c2ccc([N+](=O)[O-])cc2)c2ccccc12	15.8%
Cc1cnc(NC(=O)C(Cc2ccccc2)NC(=O)c2ccccc2)s1 (stereo not given)	92.6%
CCOC(=O)c1ccccc1NC(c1ccccc1)c1ccc2cccnc2c1O (stereo not given)	17%
COc1ccc(C(=O)c2cc(OC)c(OC)c(OC)c2)cc1/C=C/C(=O)c1ccc2c(c1)OCO2	19.4%
O=c1oc2c([nH]c3ccc4ccccc4c32)c2ccccc12	104%
CCN1C(=O)N(CC)C2Nn3c(s/c(=C4\C(=O)N(C5CCCC5)c5ccccc54)c3=O)=NC21 (stereo not given)	60.2%
